The sequences below were run against TXNDC17 (assay: pooled miR-30 sensor sort-seq; sequence = guide strand). Details: shRNA.
In the case of AAGACACTCAGATTCTACCAGT, the sensor-assay potency score (higher = more potent) is reported as -0.12. TTACTTTCAAGTTTTTTCTGAA gave a sensor-assay potency score (higher = more potent) of 0.123. In the case of TTTCTGAAGTCATTATTTGGAT, the sensor-assay potency score (higher = more potent) is reported as -0.595. Work on TTCTGAAGTCATTATTTGGATC yielded a sensor-assay potency score (higher = more potent) of -0.868. With TTTTCTGAAGTCATTATTTGGA the sensor-assay potency score (higher = more potent) was -0.354. In the case of TAGATGAACACACATCCTTCAC, the sensor-assay potency score (higher = more potent) is reported as -0.655. TTTTTCTGAAGTCATTATTTGG showed a sensor-assay potency score (higher = more potent) of -1.37. Sequence AGTAGATGAACACACATCCTTC has a sensor-assay potency score (higher = more potent) of -1.77. In the case of TAAGTAGTGTAGGCACTGCTGT, the sensor-assay potency score (higher = more potent) is reported as -0.733. ATTGATACTAGAACAAATCAGG gave a sensor-assay potency score (higher = more potent) of -0.62. TTAAGTAGTGTAGGCACTGCTG was tested, and the sensor-assay potency score (higher = more potent) was -0.868.

What follows are sequences tested against TXNDC2 in the same assay as above. Details: shRNA.
In the case of TTTTTTATAAAACTGAAAGGTT, the sensor-assay potency score (higher = more potent) is reported as -0.527. For TTTTATAAAACTGAAAGGTTGG, the sensor-assay potency score (higher = more potent) was -0.0568. In the case of TTTTTCTGAGGACTTGGGGAGG, the sensor-assay potency score (higher = more potent) is reported as -1.18. With TCTTCTAGGGACTTGGGGCTGT the sensor-assay potency score (higher = more potent) was -0.62. Sequence TCTTCTGAGGACTTGGGGCTGT has a sensor-assay potency score (higher = more potent) of -0.284. TTCTTCTTCAGGCTTTAGGATG showed a sensor-assay potency score (higher = more potent) of -1.62. AAGAATGGTCTGATGGTCCTGC showed a sensor-assay potency score (higher = more potent) of 0.56. Sequence TTCCAAGAACTCTAGGGCCAGG has a sensor-assay potency score (higher = more potent) of -1.16. Sequence TTGGGGATGTCAATCTCCTTGG has a sensor-assay potency score (higher = more potent) of -0.981. Sequence TAGGATGTCACCCTCCTTGGAT has a sensor-assay potency score (higher = more potent) of -0.739. TTTCCAAGAACTCTAGGGCCAG showed a sensor-assay potency score (higher = more potent) of -0.912. For TTCTTCTGAGGACTTGGGGAGG, the sensor-assay potency score (higher = more potent) was -1.18.

Each sequence was assayed against UBA1 in the same assay as above. Details: shRNA.
For TACTTTGACCTGACTGACGATG, the sensor-assay potency score (higher = more potent) was -0.507. Sequence TTGACATCAAAGGTGAGCGGGT has a sensor-assay potency score (higher = more potent) of -0.267. Work on TTGGTGAGCACCACCACCTGGA yielded a sensor-assay potency score (higher = more potent) of 0.0519. Work on TATAGTACTGGTGACGTGGTGC yielded a sensor-assay potency score (higher = more potent) of 0.491. ATTCTTGTAGGAGTCAAGCTGT gave a sensor-assay potency score (higher = more potent) of 0.0651. In the case of TTCTCTTGCAGGTCTGAGCCAA, the sensor-assay potency score (higher = more potent) is reported as -0.695. TTAGGTACTTTGACCTGACTGA showed a sensor-assay potency score (higher = more potent) of -0.00997. TTCCGGTAGTAGACACAGCGGC was tested, and the sensor-assay potency score (higher = more potent) was -0.978. In the case of TTCTTGAGCAGCTCACAGCCAA, the sensor-assay potency score (higher = more potent) is reported as -0.992. TTCTTAGGTACTTTGACCTGAC gave a sensor-assay potency score (higher = more potent) of 0.097. With TATGTCTGCTTCACTGCCGTTC the sensor-assay potency score (higher = more potent) was -0.544. TTTAACTTCGTGACATCCCAGG was tested, and the sensor-assay potency score (higher = more potent) was -0.746.

Each sequence was assayed against UBA3 in the same assay as above. Details: shRNA.
For TTGGATCTAAGACACCATCTTC, the sensor-assay potency score (higher = more potent) was 0.0215. TTGAATAGTACAGTCTGTGGGG gave a sensor-assay potency score (higher = more potent) of 0.37. With TAGATAATCCAAAACCTCCTGT the sensor-assay potency score (higher = more potent) was 0.333. Sequence TATATTGTGATGCTCTCTCTAG has a sensor-assay potency score (higher = more potent) of -0.466.

Source: the OligoGym collection
Further: reference of the scale not given here.
